{"source": "PubChem BioAssay AID1950", "about": "(The Scripps Research Institute Molecular Screening Center, 2009)", "note": "The campaign covered roughly 300,000 compounds. About 1,000 (0.33%) were called active. Only a selection was taken, and actives are over-represented in it overall. Values without a mark were called inactive. No stated cut-off is given here; in the data, active means inhibition above about 28%; inactive means the rest."}
{"tested_on": "EBNA-1 (Epstein-Barr virus nuclear antigen 1), Human herpesvirus 4", "assay": "blockers of EBV EBNA-1 binding to DNA – biochemical, fluorescence polarization, primary screen (AID 1950)", "details": "EBNA-1 DNA binding, at 14.8 µM, active compounds read high"}
{"smiles": "CCc1ccccc1NC(=O)c1ccc2snnc2c1", "inhibition": "-10.4%"}
{"smiles": "O=C(NCc1ccccc1)C1=C[C@@H](c2ccccc2)C[C@@H](OCCCCO)O1", "inhibition": "-2.36%"}
{"smiles": "CCCn1c2ccccc2c2cnn(CC(=O)NCCCN3CCCCC3CC)c(=O)c21", "note": "(centres undefined)", "inhibition": "-11.4%"}
{"smiles": "CCN(CC(=O)Nc1c(F)cccc1F)C(=O)C1CCC1", "inhibition": "-2.05%"}
{"smiles": "COc1ccc(C(=O)Nc2cccc(NC(=O)c3ccc(OC)cc3OC)n2)c(OC)c1", "inhibition": "64.7% (active)"}
{"smiles": "CCc1ccc(NC(=O)Nc2ccncc2)cc1", "inhibition": "-0.73%"}
{"smiles": "COc1ccc(C(C(=O)NC2CCCC2)N(CCCO)C(=O)Cn2nnc(-c3ccc(C)o3)n2)cc1", "note": "(centres undefined)", "inhibition": "-26.3%"}
{"smiles": "CCc1ccc(C(=O)NN=C2CCCCCC2)s1", "inhibition": "4.85%"}
{"smiles": "COC(=O)c1sc(NC(=O)c2ccc(OC)cc2OC)nc1C", "inhibition": "5.25%"}
{"smiles": "CCOc1ccc(C(=O)Nc2ccncc2)cc1", "inhibition": "-2.27%"}
{"smiles": "COc1ccc(C(=O)OCC(=O)c2ccc(Cl)s2)c(OC)c1OC", "inhibition": "-6.57%"}
{"smiles": "CSCCC(NS(=O)(=O)c1ccc2c(c1)oc(=O)n2C)C(=O)NCc1ccccc1", "note": "(centres undefined)", "inhibition": "1.42%"}
{"smiles": "CC(=O)N1CC(C)c2scc(C)[n+]2-c2ccccc21", "note": "(centres undefined)", "inhibition": "0.91%"}
{"smiles": "COc1ccc2nc(SCc3ccccc3)nc(C)c2c1", "inhibition": "11.4%"}
{"smiles": "O=C(COc1ccc(/C=N/NC(=O)c2ccc(O)cc2)cc1)Nc1ccc([N+](=O)[O-])cc1", "inhibition": "52.6% (active)"}
{"smiles": "Cc1ccc(OCCC(=O)OCC(=O)N2c3ccccc3NC(=O)C2(C)C)cc1", "inhibition": "-1.98%"}
{"smiles": "O=C(N/N=C/c1sc(N2CCCCC2)nc1-c1cccs1)c1cccnc1", "inhibition": "-5.56%"}
{"smiles": "CC(=O)NC(CC(=O)Nc1nc(-c2ccccc2)c(C(C)=O)s1)c1ccccc1", "note": "(centres undefined)", "inhibition": "6.2%"}
{"smiles": "CCOc1cc(C2C(C(=O)OC)=CN(C3CCCC3)C=C2C(=O)OC)cc(Br)c1O", "inhibition": "11.7%"}
{"smiles": "CC(C)CNC(=O)C(=O)Nc1ccc(N(C)C)cc1", "inhibition": "-3.03%"}
{"smiles": "COc1ccc(CCNC(=S)N2CCN(S(=O)(=O)c3ccc(Cl)cc3)CC2)cc1", "inhibition": "7.36%"}
{"smiles": "CC(=O)Nc1ccc(NC(=S)NC(=O)c2ccc([N+](=O)[O-])c(C)c2)cc1", "inhibition": "-0.91%"}
{"smiles": "Cc1[nH]n(C(N)=S)c(=O)c1N=Nc1ccc(Cl)cc1Cl", "inhibition": "27.7% (active)"}
{"smiles": "CC(Oc1ccc(Br)cc1)C(=O)NCC(c1ccco1)N1CCCCC1", "note": "(centres undefined)", "inhibition": "-5.29%"}
{"smiles": "Cc1ccc(-c2nn(-c3ccccc3)cc2/C=C2\\SC(=S)N(CCCCCC(=O)O)C2=O)o1", "inhibition": "29.3% (active)"}
{"smiles": "CC(=O)Nc1ccc(S(=O)(=O)NCC(=O)OCc2cc(=O)oc3ccc4ccccc4c23)cc1", "inhibition": "35.2% (active)"}
{"smiles": "CCCCNC(=O)c1onc(CSc2cccc(OC)c2)c1C(=O)O", "inhibition": "8.58%"}
{"smiles": "Cc1cc2nc3n(c2cc1C)CC1CC(C(=O)NCCC(C)C)N(C)C31", "note": "(centres undefined)", "inhibition": "-5.15%"}
{"smiles": "CCOc1ccc(C(=O)NC(=S)Nc2ccc(NC(=O)C(C)C)cc2)cc1[N+](=O)[O-]", "inhibition": "43.3% (active)"}
{"smiles": "Nc1nc(SCC(=O)Nc2ccc(Cl)cc2C(F)(F)F)n[nH]1", "inhibition": "-6.65%"}
{"smiles": "CN(C)CCOc1cccc(Br)c1", "inhibition": "2.94%"}
{"smiles": "COCCNc1cc(-c2ccccc2)nc2cc(-c3cccc(F)c3)nn12", "inhibition": "-2.12%"}
{"smiles": "CCCS(=O)(=O)Nc1ccc(-c2cn3c(n2)SCC3)cc1", "inhibition": "-2.75%"}
{"smiles": "COc1ccc(C23NCCN2C(=O)c2ccccc23)cc1", "note": "(centres undefined)", "inhibition": "-4.33%"}
{"smiles": "COc1ccc(CN2C(=O)CC(Cc3ccc(C)cc3)C2=O)cc1OC", "note": "(centres undefined)", "inhibition": "9.56%"}
{"smiles": "O=C(COC(=O)c1ncc(Cl)c(Cl)c1Cl)NCc1cccs1", "inhibition": "4.36%"}
{"smiles": "CCN(CC)CCN1C(=O)C2C(C(=O)Nc3ccc(Br)cc3)C3C=CC2(O3)C1C(=O)NC1CCCCC1", "note": "(centres undefined)", "inhibition": "5.67%"}
{"smiles": "Cc1ccc(NC(=O)CN(C)C(=O)Cn2nnc(-c3ccccc3)n2)cc1", "inhibition": "-4.13%"}
{"smiles": "CCOc1[nH]n(-c2ccc(Cl)cc2)c(=O)c1C=Nc1ccc(O)cc1", "inhibition": "36.6% (active)"}
{"smiles": "CCC(=O)Nc1ccc(S(=O)(=O)Nc2c(NC)c3ccccc3oc2=O)cc1", "inhibition": "8.74%"}
{"smiles": "CC(=O)c1ccc(NC(=O)C2CC(=O)Nc3nc4ccccc4n32)cc1", "note": "(centres undefined)", "inhibition": "-7.52%"}
{"smiles": "Oc1cccc2ccc(/C=C/c3ccc(Br)s3)nc12", "inhibition": "7.77%"}
{"smiles": "CCN(CC)c1ccc2oc(=O)c(C)nc2c1", "inhibition": "110% (active)"}
{"smiles": "Cc1ccc(-n2c(C)cc(/C=C(\\C#N)C(=O)NCC3CCCO3)c2C)cc1", "note": "(centres undefined)", "inhibition": "7.66%"}
{"smiles": "O=C(N/C(=C/c1ccc(Cl)cc1)C(=O)N1CCCCC1)c1ccco1", "inhibition": "7.31%"}
{"smiles": "O=C(NCc1ccccc1)[C@@H]1CSC2c3ccccc3C(=O)N21", "note": "(some centres undefined)", "inhibition": "-9.14%"}
{"smiles": "COc1ccc(C)cc1NC(=O)NCc1ccccn1", "inhibition": "110% (active)"}
{"smiles": "CCOc1ccc(-c2cn(S(=O)(=O)c3cccc4nsnc34)nc2N)cc1", "inhibition": "3.63%"}
{"smiles": "O=C(CCCn1c(SCC(=O)c2ccc(F)cc2)nc2ccccc2c1=O)NCc1ccco1", "inhibition": "37.8% (active)"}
{"smiles": "COc1ccc(NC2CCCN(C(=O)c3ccncc3)C2)cc1", "note": "(centres undefined)", "inhibition": "5.52%"}
{"smiles": "Cc1cccc(NC(=O)Cn2c(=O)n(Cc3ccccc3)c(=O)c3c(C)c(C)sc32)c1", "inhibition": "79.6% (active)"}
{"smiles": "CCCCCCCCCCCCC(NC(C)=O)(C(=O)OCC)C(=O)OCC", "inhibition": "-7.56%"}
{"smiles": "CC(C)c1nnc(NC(=O)CCC(=O)N2CCN(c3cccc(Cl)c3)CC2)s1", "inhibition": "-2.44%"}
{"smiles": "CCOc1ccc(C(=O)NC(=S)Nc2ccc(N3CCOCC3)c(Cl)c2)cc1[N+](=O)[O-]", "inhibition": "7.49%"}
{"smiles": "COCCNC(=O)c1onc(CSc2cccc(C)c2)c1C(=O)O", "inhibition": "-0.97%"}
{"smiles": "COc1ccc(S(=O)(=O)N2CCCCCC2)cc1C(=O)OCC(=O)Nc1cc(C)on1", "inhibition": "-10.6%"}
{"smiles": "CCn1c(/C=C/Nc2ccccc2)[n+](CC)c2ccc(C(=O)OCC(F)(F)F)cc21", "inhibition": "-1.72%"}
{"smiles": "CN(C)S(=O)(=O)c1cccc(-c2nn(-c3ccccc3)cc2/C=C2\\SC(=S)N(CC(=O)O)C2=O)c1", "inhibition": "1.09%"}
{"smiles": "Oc1ccccc1CNc1ncc(Br)cc1Br", "inhibition": "-8.83%"}
{"smiles": "CCOC(=O)c1ccc[n+](CC(=O)Nc2ccccc2OC(F)F)c1", "inhibition": "-2.1%"}
{"smiles": "COc1cccc(-n2c(SCC(=O)c3c[nH]c4ccccc34)nc3ccccc3c2=O)c1", "inhibition": "46.8% (active)"}
{"smiles": "O=C(Nc1cccc(O)c1)c1ccc(C(=O)c2ccccc2)o1", "inhibition": "10.1%"}
{"smiles": "CC(=O)CC[C@@H](C)O[C@@H]1OC(C)[C@H](O)CC1O", "note": "(some centres undefined)", "inhibition": "4.39%"}
{"smiles": "O=C(Nc1ccccc1)OCc1cn(-c2ccc(Cl)cc2)nn1", "inhibition": "6.14%"}
{"smiles": "CCOc1ccc(N=C2NC(=O)S/C2=C\\c2ccc(O)cc2)cc1", "inhibition": "22%"}
{"smiles": "CCCCNC(=O)CSc1nc2ccc(NC(=O)CSc3nnc(COc4ccccc4C)n3C)cc2s1", "inhibition": "-11.7%"}
{"smiles": "COc1ccc(CCNC(=O)C2CCCN2C(=O)Nc2ccccc2)cc1OC", "note": "(centres undefined)", "inhibition": "2.79%"}
{"smiles": "CC1=NN(C(N)=S)C(=O)C1N=Nc1cc(Cl)ccc1Cl", "note": "(centres undefined)", "inhibition": "-8.59%"}
{"smiles": "COC(=O)CSc1nc(C)c2ccc(OC)cc2n1", "inhibition": "78.5% (active)"}
{"smiles": "Cc1ccccc1CCN(CC(=O)NC1CCCCC1)C(=O)c1csnn1", "inhibition": "3.08%"}
{"smiles": "Cc1ccc(O)c(-c2cc(C(=O)NCc3ccccc3)[nH]n2)c1", "inhibition": "30.8% (active)"}
{"smiles": "CCOCCCN(C)C1CCN(C(=O)c2oc3ccccc3c2NC(=O)Cc2cccc([N+](=O)[O-])c2)CC1", "inhibition": "-6.1%"}
{"smiles": "COc1ccc(C(=O)N[C@H](C(=O)NCc2ccccc2)C(C)C)cc1", "inhibition": "5.98%"}
{"smiles": "Cc1ccc2nc(-c3ccc(NC(=O)CN(C)S(=O)(=O)c4ccccc4)cc3)sc2c1", "inhibition": "72.6% (active)"}
{"smiles": "CC(C)c1ccc(NC(=S)NC2CC3C=CC2C3)cc1", "note": "(centres undefined)", "inhibition": "-1.5%"}
{"smiles": "Cc1ccc(NC(=O)c2cc(-c3ccccc3O)n[nH]2)cc1C", "inhibition": "-0.09%"}
{"smiles": "O=C(Nc1cccc(Br)c1)c1ccc2snnc2c1", "inhibition": "-4.42%"}
{"smiles": "O=C(COc1ccc([N+](=O)[O-])cc1)Nc1cccc(C(=O)Nc2ccccc2C(=O)O)c1", "inhibition": "8.21%"}
{"smiles": "CCCCNC(=O)CCn1nc(-c2ccc(Cl)cc2)ccc1=O", "inhibition": "-9.91%"}
{"smiles": "O=C(Cc1ccccc1)Nc1cccc(NC(=O)c2ccccc2)c1", "inhibition": "-12.9%"}
{"smiles": "N#Cc1nc(N)nc(N(c2ccccc2)c2ccccc2)n1", "inhibition": "32.2% (active)"}
{"smiles": "COc1cc(Nc2nc3ccc(Cl)cc3n3cnnc23)cc(OC)c1OC", "inhibition": "2.08%"}
{"smiles": "O=C(NCCOc1cccnc1)c1ccc(OC2CCN(Cc3ccccn3)CC2)cc1", "inhibition": "6.33%"}
{"smiles": "COc1ccc(C(=O)Nc2ccccc2C(=O)N/N=C/c2ccc(O)c(OC)c2)cc1", "inhibition": "6.06%"}
{"smiles": "Cc1ccc(NS(=O)(=O)c2ccc3c(c2)n(C)c(=O)c(=O)n3C)c(C)c1", "inhibition": "-9.29%"}
{"smiles": "Cc1cccc(C(=O)OCC(=O)Nc2sc3c(c2C#N)CCC3)c1", "inhibition": "3.25%"}
{"smiles": "CCOc1ccc(CCNC(=O)COC(=O)c2ccc(F)c(S(=O)(=O)N3CCOCC3)c2)cc1OCC", "inhibition": "-5.23%"}
{"smiles": "CCOC(=O)CSc1nnc(NC(=O)C2CC(=O)N(c3ccc(F)cc3)C2)s1", "note": "(centres undefined)", "inhibition": "6.41%"}
{"smiles": "COc1cc(OC)c(C(=O)NCc2ccc3c(c2)OCO3)cc1OC", "inhibition": "-7.83%"}
{"smiles": "Cn1c(=O)[nH]c(=O)c2c1[nH]c(=S)n2Cc1ccccc1", "inhibition": "9.15%"}
{"smiles": "O=C(NNC(=O)c1cc2c(s1)CCCC2)c1ccccc1", "inhibition": "6.96%"}
{"smiles": "COc1ccc(C(C(=O)NCc2ccccc2)N(Cc2cccs2)C(=O)c2cnccn2)cc1", "note": "(centres undefined)", "inhibition": "4.32%"}
{"smiles": "CC/C(O)=C1\\C(=O)CC(C)(C)CC1=NCCc1nc2ccccc2[nH]1", "inhibition": "0.38%"}
{"smiles": "COc1ccc(CCn2c(NCCCN3CCOCC3)nc3c2c(=O)[nH]c(=O)n3C)cc1", "inhibition": "5.1%"}
